# Values joined by “and” are separate entries in the source; they are usually repeats but may differ in a detail not shown here. Equal values may be shown once. Hit rate of the full screen: of about 340,000 compounds, about 6,200 (1.8%) were called active. Not shown: some 10% with an inconclusive outcome. The call rests on the fitted dose curve; in most records, active means well fitted activation curve with a large enough effect; inconclusive means small, poorly fitted or top-dose-only effect; inactive means no such curve, though single readings can be large or run the other way. The full list was thinned out, with actives kept by preference. Some compounds were tested as several samples or in several runs, with calls that do not always agree.
# Assay: A quantitative high throughput screen for small molecules that induce DNA re-replication in SW480 colon adenocarcinoma cells. Further: nearly all actives have a fitted effect of over 55% in size. On re-replication activation: % of control where 0% means no effect.
# Conditions: Hoechst DNA content imaging, 48 h; series mostly up to 46.1 µM; re-replication activation: at the top concentration
# From the text: H Molecular Libraries Probe Production Network [MLPCN] NIH Chemical Genomics Center [NCGC] MLPCN Grant: Fast Track K99 CA136555 Assay Provider: Melvin DePamphilis, NICHD, NIH Assay Overview Eukaryotic cells normally restrict genome duplication to once per cell division. When this process is aberrant, DNA re-replication occurs when cells reinitiate DNA replication before the first round of replication is complete. DNA re-replication induces the DNA damage response, arrests cell proliferation, and triggers apoptosis. The cell cycle components cyclin A, Cdt-1, Cdc6 and geminin are critical regulators of this process and their misregulation results in DNA re-replication in normal and cancer cells. To identify compounds that induce re-replication in normal cells, an image-based assay was used to measure DNA content of nuclei, as detected by the fluorescent DNA binding dye, Hoechst. Cell nuclei were imaged by a fluorescence scanning plate imager and compounds that induce DNA re-replication were identified by the increase of nuclei with elevated fluorescence intensity
# For screening, 250 cells in 5 uL/well were dispensed into black clear 1536-well plates (Aurora) using a solenoid-based dispenser. Following transfer of 23 nL compound or DMSO vehicle by a pin tool, the plates were incubated 48 hr at 37 C and 5% CO2. After addition of 1 uL/well Hoescht stain, the plates were incubated 40 min at 37 C, 5% CO2 and total intensity of fluorescent objects (nuclei) were enumerated by an Acumen Explorer Ex3 (TTP LabTech) fluorescence scanning plate imager (405 nm excitation, 500-530 nm emission). Keywords: NIH Roadmap, MLPCN, MLI, MLSMR, qHTS, NCGC, DNA replication, cancer
# Potency means the concentration at half of the fitted maximal effect.
SMILES,Potency,re-replication activation
CCCOc1ccc(C(=O)CCC(=O)OC(C)C(=O)Nc2ccc(NC(C)=O)cc2)cc1 (stereo not given),,-6.44% (inactive)
CCCOc1ccccc1C1CC(=O)Nc2cc3c(cc21)OCO3 (stereo not given),3.66 µM (active),
Cc1ccc(O)c(-c2cc(C(=O)Nc3c(C)n(C)n(-c4ccccc4)c3=O)[nH]n2)c1,0.058 µM (active),
Cc1cccc(N(C)C(=O)c2cc3c(=O)[nH]c4ccc(C)cc4c3s2)c1,9.2 µM (active),
COc1ccc(/C=C/C(=O)Nc2ccc(C)cc2)cc1S(=O)(=O)N1CCOCC1,,-2.91% (inactive)
CCOc1cccc(/C=N/N2C(=O)CSC2=S)c1O,,-0.569% (inactive)
COc1cccc(CNC(=O)C(=O)NCCC2CCCCN2S(=O)(=O)c2ccc(C)cc2)c1 (stereo not given),15.8 µM (active),
Cc1ccc(C(=O)NCC(=O)NC2CC2)cc1,,6.41% (inactive)
CC[C@]12c3[nH]c4ccc(OC)cc4c3CCN1C(=O)C(CC(=O)NCCN1CCOCC1)C[C@@H]2C(=O)N1CCN(C(=O)C2CC2)CC1 (stereo not given in full),,11.8% (inactive)
c1ccc2c(c1)OC1OC2Oc2ccccc21,,-5.45% (inactive)
COc1cc2cc(C(=O)N/N=C/c3cccc(OC)c3OC)[nH]c2cc1OC,,3.72% (inactive)
COc1cc(/C=N/NC(=O)c2cc(-c3ccccc3C)nc3ccccc23)cc(OC)c1O,,-14.1% (inactive)
CCC(=O)Nc1ccc(C(=O)N2CCN(C(=O)c3ccco3)CC2)cc1,,-18.2% (inactive)
Cc1cccn2c(=O)c3cc(C#N)c(=O)n(CCCN4CCOCC4)c3nc12,,-24.6% (inactive)
O=C(NCC1(N2CCCCC2)CCCCC1)c1cccc(S(=O)(=O)Nc2ccccc2Cl)c1,,6.46% (inactive)
COc1ccccc1NC(=O)N(O)C1(C#N)CCCCC1,,-4.71% (inactive)
O=C(NCc1cccs1)c1cc(-c2ccccn2)nc2ccc(Br)cc12,,5.04% (inactive)
CC(=O)Nc1ccc(NC(=O)COc2ncnc3ccccc23)cc1,,-0.239% (inactive)
O=C(c1cccc(S(=O)(=O)N2CCCCCC2)c1)N1CCN(Cc2ccccc2)CC1,,-17.1% (inactive)
CCN(CC)S(=O)(=O)c1cc(C(=O)Nc2cc(S(=O)(=O)N3CCOCC3)ccc2N2CCCC2)ccc1F,,2.46% (inactive)
FC(F)(F)c1nnc2ccc(N3CCN(c4ccccc4)CC3)nn12,,0.3% (inactive)
CN(C)c1nc(NN)nc(Nc2ccc(F)cc2)n1,,8.77% (inactive)
CC(C)(C)C1CCC(=NNC(=O)c2cc(-c3ccccc3)n[nH]2)CC1 (stereo not given),,13.8% (inactive)
Cc1cc(C)n(-c2ccc(C(=O)O)cc2[N+](=O)[O-])n1,,-17% (inactive)

SMILES,Potency,re-replication activation
CNN/C(N=Cc1ccc([N+](=O)[O-])s1)=N\S(=O)(=O)c1cc(C)c(Cl)cc1SCc1ccccc1,,8.71% (inactive)
CC[C@@]1(C(=O)OC)N[C@H](CN(C)C(C)=O)[C@@H]2C(=O)N(C)C(=O)[C@@H]21,,-9.49% (inactive)
Cc1ccccc1N1CCN(CCCOc2ccc3c(C)cc(=O)oc3c2)CC1,,2.23% (inactive)
COc1ccc(/C=C/C(=O)Nc2ccc(C34CC5CC(CC(O)(C5)C3)C4)cc2)cc1OC,18.4 µM (active),
CCOC(=O)c1cc2c(=O)n3ccccc3nc2n(CC(C)C)c1=NC(=O)c1c(-c2c(F)cccc2Cl)noc1C,13 µM (active),
Cc1cc(NC(=O)c2cc3ccccc3o2)no1,,-4.96% (inactive)
COc1ccc(C)c(Cn2c(-c3nonc3N)nc3ccccc32)c1,5.17 µM (active),
O=C(Nc1cccc2cccnc12)c1cccc(Cl)c1,,-5.9% (inactive)
CC(CN1CCC(n2nccc2NC(=O)C2CCCC2)CC1)c1ccccc1 (stereo not given),,-4.86% (inactive)
Cc1ccc(COC(=O)CN2C(=O)NC3(CCCC3)C2=O)cc1,,-6.36% (inactive)
c1ccc2cc3c(NCCN4CCOCC4)ccnc3cc2c1,10.3 µM (active),
O=C(c1ccccc1)N1N=C(c2ccccc2O)CC1c1ccc(Br)cc1 (stereo not given),,-5.14% (inactive)
C=CCN(CC=C)S(=O)(=O)c1ccc(C(=O)Nc2nc3c(s2)CCc2ccccc2-3)cc1,14.6 µM (active),
COc1cc2c(-c3ccc4c(c3)OCO4)c(-c3ccsc3)oc(=O)c2cc1OC,,-0.829% [at 9.22 µM] (inactive)
Oc1c(Cl)cc(Cl)c(Cl)c1Cc1c(O)c(Cl)cc(Cl)c1Cl,inactive and 16.4 µM (active),
Cc1ccc(C(=O)NC(=S)NCCN2CCOCC2)cc1,,0.443% (inactive)
CCc1ccc(NC(=O)Cn2nnc(C(=O)NCc3ccc(OC)cc3)c2N)cc1,,-17.6% (inactive)
COc1ccc(/C=N/NC(=O)c2cc(-c3cccc(C)c3)nc3ccccc23)cc1O,,-2.6% (inactive)
O=C1c2ccccc2C(=O)N1CCCCCCN1C(=O)c2ccccc2C1=O,,-3.92% (inactive)
CCOc1ccc(NC(=O)CN(C)C(=O)c2cccc(S(=O)(=O)N3CCCC3)c2)cc1OCC,6.51 µM (active),
Cn1ccc(NC(=O)Nc2ccc(Cl)cc2)n1,,9.96% (inactive)
CCCCNS(=O)(=O)CCNCc1ccccc1OC,,-1.68% (inactive)
CCOC(=O)c1c(C)[nH]c2c1-c1ccccc1C(=O)C2=O,5.17 µM (active),
COc1ccc(C(CNC(=O)c2cc(S(=O)(=O)Nc3cccc(C)c3)ccc2C)N2CCCC2)cc1 (stereo not given),,12.7% (inactive)

SMILES,Potency,re-replication activation
COCc1cc(C)nc2sc(C(=O)NC3CCCCC3)c(N)c12,,-5.55% (inactive)
CSc1ncccc1C(=O)Nc1cccc(S(=O)(=O)N2CCOCC2)c1,,-8.98% (inactive)
Oc1ccc(-c2nc3ccccc3nc2-c2ccc(O)cc2O)c(O)c1,,-1.54% (inactive)
Cc1ccc(C(=O)NCC(c2cccs2)N(C)C)cc1S(=O)(=O)N1CCOCC1 (stereo not given),,2.33% (inactive)
O=C1NCC(c2ccccc2)(c2ccccc2)C(=O)N1,,-2.48% (inactive)
Cc1ccc(-c2cc(=O)c3ccc(Cl)cc3[nH]2)cc1,,-0.0496% (inactive)
Cn1cncc1COC(=O)c1ccc(Cl)cc1,,-12.1% (inactive)
O=C(CC1SC(N2CCOCC2)=NC1=O)Nc1ccccc1F (stereo not given),,-10.3% (inactive)
Cc1c(CN2CCC(CO)(CCOc3ccccc3)CC2)[nH]c2ccc(Cl)cc12,14.6 µM (active),
COc1cc(/C=C(\C#N)c2nc3ccccc3[nH]2)ccc1O,,-6.88% (inactive)
COCC(=O)N=Nc1c(O)[nH]c2ccccc12,,-7.74% (inactive)
CN(C)C(=O)CCc1ccc2c3c([nH]c2c1)[C@]1(CCc2ccccc2)[C@@H](C(=O)N2CCCCC2)C[C@H](CC(=O)NCCC2=CCCCC2)C(=O)N1CC3,,-0.29% (inactive)
CN(C)S(=O)(=O)c1cc(C(=O)Nc2ccn(C)n2)c(Cl)cc1Cl,,3.79% (inactive)
O=C1NC(=O)C(CCc2ccccc2)(c2ccccc2)N1 (stereo not given),,2.24% (inactive)
Nc1cc(=O)n(Cc2ccccc2)c(=O)n1Cc1ccccc1,,0.57% (inactive)
CCN1C[C@@H]2[C@@H]3C(=O)N(Cc4ccccc4)C(=O)[C@@H]3[C@](C)(C1=O)N2C(=O)c1ccc(C(C)(C)C)cc1,,-7.2% (inactive)
CC1CCCN(C(=O)CN2C(=O)c3ccccc3S2(=O)=O)C1 (stereo not given),,-1.92% (inactive)
N#CCc1ccc(OC(=O)c2cccnc2)cc1,,-4.49% (inactive)
O=C1c2ccccc2C(=O)C1C(=O)C1CC1,,19.8% (inactive)
Cc1ccc(NC(=O)COC(=O)C2CC2)cc1S(=O)(=O)N1CCOCC1,,-7.93% (inactive)
COc1ccccc1C(=O)NCC(=O)OCC(=O)NNC(=O)c1ccc(Br)cc1,,0.282% (inactive)
Cc1csc(NC(=O)c2ccc(-c3ccc(Cl)cc3Cl)o2)n1,13 µM (active),
O=C(CN1CCN(S(=O)(=O)/C=C/c2ccccc2)CC1)NC(=O)NCc1ccco1,,2.96% (inactive)
CCC(CO)Oc1cc(NC(=O)c2cccc3ccccc23)c2ncn(C(C)C)c2c1 (stereo not given),,-5.66% [at 9.22 µM] (inactive)

SMILES,Potency,re-replication activation
COc1ccccc1C1C2=C(COC2=O)Nc2cc3c(cc21)OCO3 (stereo not given),,-28% (inactive)
Nc1nonc1-n1nnc(C(=O)N/N=C/c2ccccc2O)c1CN1CCCC1,,-5.57% (inactive)
N#CCc1c(C#N)c(N)nc(N2CCCC2)c1C#N,14.6 µM (active),
CSc1ncccc1C(=O)NCC(c1ccco1)N1CCCCC1 (stereo not given),,0.306% (inactive)
O=C(NCCC1CCCCN1S(=O)(=O)c1cccs1)C(=O)Nc1ccc(F)cc1F (stereo not given),11.2 µM (active),
C=CC(=O)Nc1ccc(Nc2ccnc(Nc3ccc(N4CCN(C)CC4)cc3)n2)cc1,,5.86% (inactive)
COc1ccccc1N(CC(=O)N/N=C(\C)c1ccccc1O)S(=O)(=O)c1ccc(C)cc1,4.11 µM (active),
COc1ccc(C2CC(c3cccs3)=NN2C(=O)CCC(=O)O)cc1OC (stereo not given),,8.15% (inactive)
c1ccc(-n2nnnc2NC2CCCCCC2)cc1,3.66 µM (active),
O=[N+]([O-])c1ccccc1NCc1ccc(Cl)cc1,,1.16% (inactive)
COc1cccc(CNC(C)C(=O)Nc2ccc(S(=O)(=O)N3CCCC3)cc2)c1 (stereo not given),,-23.3% (inactive)
O=C(NCC1CCCCC1)NCC1CCCCC1,,5.1% (inactive)
C=CC(COCc1ccccc1)N(CC(=O)OC)S(=O)(=O)c1cc(Br)ccc1OC (stereo not given),,4.23% [at 9.22 µM] (inactive)
COc1ccc(C(CNC(=O)COc2ccc([N+](=O)[O-])cc2)N2CCCCC2)cc1 (stereo not given),,4.17% (inactive)
Cn1nnnc1SCC(=O)Nc1cccc(S(=O)(=O)N2CCCCC2)c1,,-3.5% (inactive)
OCCNc1nc(Nc2ccc(Cl)c(Cl)c2)nc2ccccc12,,0.218% (inactive)
CCC(=O)c1ccc(OCC(=O)Nc2ccc3nc(C)sc3c2)cc1,,-12.9% (inactive)
O=C(c1ccc2c(c1)C(=O)N(Cc1ccncc1)C2=O)N1CCN(S(=O)(=O)c2ccc(OC(F)(F)F)cc2)CC1,,-0.488% (inactive)
COCCN(CCOC)S(=O)(=O)c1ccc(/C(O)=C(\C#N)c2nc3ccccc3[nH]2)cc1,,2.9% (inactive)
COC(=O)c1ccc(N2CCOCC2)c(NC(=O)c2ccc3c(c2)OCCO3)c1,,2.41% (inactive)
COc1ccc(/C=C(\C#N)c2c[nH]c3ccccc23)cc1,18.4 µM (active),
Cc1ccc(-c2ccnc3[nH]n(-c4ccccc4)c(=O)c23)cc1,,-3.91% (inactive)
COC(=O)Cc1nc2c(N)nc(N)nc2[nH]c1=O,,-4.14% (inactive)
